# Screening results as filed in PubChem.
# ALOX12 inh: Primary qHTS assay for inhibitors of human arachidonate 12S-lipoxygenase (ALOX12): Round 2 | actives 1.1% (n = 580,000) | Polyunsaturated fatty acid lipoxygenase ALOX12 (Homo sapiens), P18054 | AID 1671190, 2021 | Potency, µM (top dose mostly 108 µM), for inactives: at the top dose activity change, negative = inhibition, actives largely listed as inhibitors | purified 12hLO, xylenol orange hydroperoxide absorbance; also: % is scaled to controls: 0 for no effect and ±100 for the full control effect
# Target sequence (P18054 whole entry, looked up): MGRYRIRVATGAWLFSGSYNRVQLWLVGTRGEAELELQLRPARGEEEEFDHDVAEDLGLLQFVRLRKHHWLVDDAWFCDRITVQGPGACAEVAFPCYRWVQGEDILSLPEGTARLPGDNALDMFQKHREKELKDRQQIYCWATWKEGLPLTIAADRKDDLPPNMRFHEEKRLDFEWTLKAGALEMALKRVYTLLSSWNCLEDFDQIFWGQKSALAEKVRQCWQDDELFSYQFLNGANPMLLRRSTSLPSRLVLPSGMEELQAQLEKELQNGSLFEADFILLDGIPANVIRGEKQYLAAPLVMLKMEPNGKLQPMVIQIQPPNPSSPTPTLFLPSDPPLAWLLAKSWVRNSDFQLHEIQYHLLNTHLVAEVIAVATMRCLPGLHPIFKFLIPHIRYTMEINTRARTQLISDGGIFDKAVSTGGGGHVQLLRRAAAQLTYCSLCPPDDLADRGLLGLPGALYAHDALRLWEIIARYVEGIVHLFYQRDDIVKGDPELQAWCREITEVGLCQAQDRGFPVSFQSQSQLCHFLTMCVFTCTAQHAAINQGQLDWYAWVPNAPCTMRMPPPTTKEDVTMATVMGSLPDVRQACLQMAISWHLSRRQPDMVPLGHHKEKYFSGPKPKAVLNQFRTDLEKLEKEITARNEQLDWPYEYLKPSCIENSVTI
#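 Purified human 12hLO at 150 nM in 25 mM Hepes, 0.01% Triton X-100, pH 7.0, preincubated 15 min at room temperature with compound. Reaction started with 40 uM arachidonic acid, 30 min at room temperature. Hydroperoxide measured by Fe-xylenol orange, 573/405 nm absorbance ratio.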
# TDP1 inh: qHTS Assay for Inhibitors of Tyrosyl-DNA Phosphodiesterase (TDP1); Tyrosyl-DNA phosphodiesterase 1 (Homo sapiens), Q9NUW8; recombinant TDP1, AlphaScreen DNA substrate cleavage; Potency, µM (titrated, usually from 130 µM), inactives show top-dose activity change, negative = inhibition, actives largely listed as inhibitors; actives 0.28% (n = 350,000); also: % is scaled to controls: 0 for no effect and ±100 for the full control effect; nearly all actives have a fitted effect of over 40% in size
#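 Here, a 5' biotin and 3' phosphotyrosine-FITC DNA oligonucleotide reports Tdp1 activity: intact substrate bridges AlphaScreen beads, while cleavage leaves a 3' phosphate and drops signal. All incubations at room temperature.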
# Rango-impB inh: qHTS Assay for Inhibitors of Rango (Ran-regulated importin-beta cargo) - Importin beta complex formation; actives 0.031% (n = 340,000); Potency, µM (top dose mostly 92.2 µM), inactives show at the highest dose inhibition of complex formation; Rango CFP/YFP FRET sensor + importin beta, 45 min; calls by dose curve;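 also: 0% = DMSO wells and 100% = buffer wells lacking importin beta; nearly all actives have a fitted effect of over 15% in size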
#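 FRET biosensor (snurportin 1 IBB flanked by EYFP and cerulean), 50 nM, with compound 5 min, then 0.125 microM importin beta in PBS, 1 mM DTT, 0.02% Tween-20, 0.1% BSA. CFP/YFP ratio read after 45 min at room temperature; pre-read flags interference.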
# ClpP mod: qHTS Assay for Activators of ClpP | ATP-dependent Clp protease proteolytic subunit (Bacillus subtilis (strain 168)), P80244 | purified B. subtilis ClpP, FRET peptide cleavage, 20 min | actives 1.9% (n = 340,000) | Potency, µM (top dose mostly 57.5 µM), for inactives: top-dose activity change, negative = active | AID 651965, 2013; active = well fitted falling curve with a large enough effect; inconclusive = small, poorly fitted or top-dose-only effect; inactive = no such curve, though single readings can be large or run the other way; also: the source files actives as falling curves though it sought activators and does not explain the sign; nearly all actives have a fitted effect of over 65% in size
#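 Purified B. subtilis ClpP, 10 microg/mL final in Tris/HCl pH8 with KCl, BSA, glycerol and Tween-20, cleaved an Abz/nitrotyrosine-quenched decapeptide. Fluorescence (ex 320, em 430) was read at 0 and 20 min at room temperature. Delta was normalized to 5.8 microM ADEP and DMSO/no-enzyme controls.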
# Rango release inh: qHTS Assay for Inhibitors of RanGTP induced Rango (Ran-regulated importin-beta cargo) - Importin beta complex dissociation; Snurportin-1 (Homo sapiens) + GTP-binding nuclear protein Ran (Homo sapiens) + Importin …; Biochemical FRET Rango-importin beta, RanGTP-induced dissociation; Potency, µM (top dose mostly 46.1 µM), for the others: at the top dose activity change, negative = inhibition; actives 0.071% (n = 340,000); AID 540253, 2011; calls by dose curve; also: % of control where 0% means no effect; nearly all actives have a fitted effect of over 45% in size
#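 Recombinant Rango FRET biosensor (EYFP–snurportin 1 IBB–cerulean CFP10) at 0.1 uM premixed with 0.25 uM importin beta in PBS, 1 mM DTT, 0.02% Tween-20, 0.1% BSA. Compound added 5 min; RanGTP-RCC1 (0.6 uM Ran, 2 mM GTP, 0.2 uM RCC1) then triggers release, read at 45 min.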
# TSG101-PTAP inh: qHTS Assay for Iinhibitors of HIV-1 Budding by Blocking the Interaction of PTAP/TSG101. Tumor susceptibility gene 101 protein (Homo sapiens), Q99816. Fluorescence polarization, FITC-PTAP peptide / Tsg101 binding. Potency, µM (doses to about 115 µM), inactives show at the highest dose activity change, negative = inhibition, most hits filed as inhibitors. 340,000 tested, under 10 active. AID 493005, 2010; active = well fitted inhibition curve with a large enough effect in the main read-out, with a control signal flat, not every such curve was filed as active; inconclusive = small, poorly fitted or top-dose-only effect, or effect the other way, or a change in a side signal; inactive = no such curve, though single readings can be large or run the other way; also: % of control where 0% means no effect
#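 Compounds were pin-transferred onto Tsg101 binding domain (10 uM final) in HEPES pH 7.5 buffer, then FITC-PTAP peptide was added at 50 nM final. After 20 min at RT, polarization reported peptide displacement across a qHTS concentration series.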
# * hit, by the source's call; ? = inconclusive; / = no result shown; [ ] = dose if it differs, or a comment. In the library only some 2.4% were active in any assay of this set; here they are far more common. Unless noted, calls follow the shape of the dose curve; as a rule, active = well fitted curve in the direction sought with a large enough effect; inconclusive = small, poorly fitted or top-dose-only effect, or another doubt; inactive = no such curve, though single readings can be large; an effect the other way counts as inactive or inconclusive. Potency is read from the fitted curve at half-maximal effect.
SMILES,ALOX12 inh,TDP1 inh,Rango-impB inh,ClpP mod,Rango release inh,TSG101-PTAP inh
O=c1[nH]c2cc3c(cc2cc1C(c1nnnn1CC1CCCO1)N1CCCC1)OCO3 (stereo unspecified),-24%,2%,?,32µM*,?,1%
COC1C(=O)N(C2CCN(C(=O)c3ccoc3)CC2)C12CCOCC2 (stereo unspecified),11%,/,/,/,/,/
COc1ccc(C23CC4CC(CC(C(=O)Nc5nccs5)(C4)C2)C3)cc1,2%,/,/,/,/,/
COC(=O)[C@H](CC(C)C)N(CCc1cn(CC2CCCCC2)nn1)S(=O)(=O)c1ccc(F)cc1Br,28%,/,/,/,/,/
COc1ccc(-c2csc(NC(=O)CSc3nc4ccccc4c(=O)[nH]3)n2)cc1,-24%,79µM*,0%,/,-16%,-3%
Cc1cccc(-c2nc(C#N)c(NCc3ccccc3)o2)c1,50µM*,/,/,/,/,/
Cc1ccc(-n2nc3c(c2NC(=O)c2ccc(Br)o2)CSC3)c(C)c1,8.9µM*,-3%,0%,1%,-5%,/
O=C(COC(=O)c1ccc(Cl)c(S(=O)(=O)N2CCCC2)c1)NCc1ccccc1,9%,35µM*,-2%,-3%,-17%,-1%
O=C(CSc1ncccc1C(=O)O)NC12CC3CC(CC(C3)C1)C2,22µM*,-8%,0%,/,-10%,0%
Fc1ccc(N/N=C/c2ccc(N3CCOCC3)cc2)c(F)c1,?,8%,-2%,35µM*,4%,0%
COCc1cc(C)nc2sc(C(=O)Nc3nccs3)c(N)c12,19%,6%,?,-2%,?,-4%
CC(C)(C)NS(=O)(=O)c1ccc(NC(=O)COc2ccc(Br)cc2)cc1,-18%,/,/,/,/,/
COC(=O)C1=NN(c2cccc3ccccc23)C2C(=O)N(c3ccccc3OC)C(=O)C12 (stereo unspecified),157%,3%,?,-1%,12µM*,-1%
N#Cc1c(-c2ccccc2)cc(-c2ccccc2)[nH]c1=O,0%,/,2%,4%,-12%,-6%
CC(C)(N)C(=O)N1CCC(n2nccc2NC(=O)c2ccccc2)CC1,16%,/,/,/,/,/
O=C(O)c1ccc2c(C(C(=O)O)N3CCN(c4ncccn4)CC3)cn(Cc3ccccc3)c2c1 (stereo unspecified),-15%,/,/,/,/,/
CCCCc1c(O)c2ccccc2[nH]c1=O,12%,2%,1%,25µM*,-3%,-6%
O=C(O)c1cc(S(=O)(=O)O)ccc1O,?,3%,-1%,20µM*,-6%,2%
CCOc1ccc2[nH]c(=O)c(CN(CCOC)C(=O)N3CCOCC3)cc2c1,46%,8%,-2%,28µM*,1%,-6%
O=C1CC(c2ccccc2OCc2ccccc2F)c2cn[nH]c2N1 (stereo unspecified),10%,/,/,/,/,/
CN1CCN(c2ccc(-c3cc4c(ccn4C)c(C(=O)NCCc4ccccn4)n3)cc2)CC1,71%,/,/,/,/,/
CN(Cc1ccccc1Cl)C(=O)c1ccc2c(c1)CCN2S(C)(=O)=O,36%,/,/,/,/,/
CCOC(=O)N1CCN(CC(=O)Nc2ccc(Oc3ccccc3)cc2)CC1,-22%,-1%,-1%,28µM*,4%,-2%
CN1CCN(C)c2cc(Nc3ccc(N4CCOCC4)cc3)ncc2C1,28%[176 µM],/,/,/,/,/
Cc1ccc(C(=O)N[C@@H]2CN(c3ccncn3)C[C@H]2CN(C)C)s1,30%,/,/,/,/,/
SMILES,ALOX12 inh,TDP1 inh,Rango-impB inh,ClpP mod,Rango release inh,TSG101-PTAP inh
COC(=O)c1ccccc1NC(=S)NC(=O)c1ccccc1C,-16%,5%,-1%,-1%,-6%,/
COc1cc(C(=O)OC2CCCCC2=O)ccc1OCc1ccc(Cl)cc1 (stereo unspecified),53%,/,/,/,/,/
CC(C)(C)N=Cc1cc(Br)ccc1O,56µM*,/,/,/,/,/
CN(C)c1nc(-c2ccccc2)cc(C(F)(F)F)c1C#N,-1%,/,?,32µM*,?,0%
CSC1=N/C(=C\c2ccc(F)cc2)C(=O)S1,-21%,1%,-1%,1%,-22%,2%
CCOC(=O)CCSc1nc(C)c2cc(OC)ccc2n1,9%,0%,2%,25µM*,0%,-3%
Cc1ccc(Cn2c(CCNC(=O)c3cccc(C)c3)nc3ccccc32)cc1,-19%,8%,/,22µM*,/,/
N#Cc1c(-c2ccco2)c2c([nH]c1=S)CCCC2,32µM*,11%,-1%,-3%,-3%,0%
CCN1CCN(c2nc3ccccc3nc2C(C#N)S(=O)(=O)c2ccc(OC)cc2)CC1 (stereo unspecified),18µM*,/,/,/,/,/
COc1ccc(-c2ccc(C#N)c(SCC(=O)OCc3ccccc3)n2)cc1OC,-39%,?,?,?,?,0%
N#Cc1ccc2sn(-c3ccccc3)c(=O)c2c1,0.35µM*,/,/,-1%,/,/
COc1ccc2cc(CN(Cc3cccnc3)S(=O)(=O)c3ccccc3)c(=O)[nH]c2c1,45µM*,1%,0%,?,-3%,-3%
CCOC(=O)Cc1c(C)c2c(C)nn(-c3ccccc3)c2oc1=O,-22%,7%,1%,35µM*,1%,0%
Cc1cc(C)n(CCC(=O)NC2CCCN(c3cc(-c4ccc(F)cc4)[nH]n3)C2)n1 (stereo unspecified),27%,/,/,/,/,/
CC1CCCC(C)N1S(=O)(=O)c1ccc(Cl)cc1 (stereo unspecified),-51%,0%,-2%,/,-16%,-6%
COc1ccc(-c2ocnc2C(=O)Nc2ccc(C)c(Cl)c2)cc1,7%,/,/,/,/,/
COC(=O)c1ccccc1NC(=O)Oc1ccc(F)cc1,1%,-2%,-1%,25µM*,11%,1%
CCOP(=O)(OCC)c1nc(-c2ccc([N+](=O)[O-])cc2)oc1NCc1ccccc1,-41%,/,/,/,/,/
CN(C)CCN1CCN(C2CN(Cc3cn(Cc4cccc(Cl)c4)nn3)S(=O)(=O)C2)CC1 (stereo unspecified),7.9µM*,/,/,0%,/,/
Cc1ccc(C)c(-c2cc(-c3ccccc3)c3ccccc3n2)c1,-19%,/,/,/,/,/
CCCNC(=O)N[C@@H]1CCC[C@@H](C(=O)N(CC)CC)CC(=O)N(C)C1,40µM*,/,/,/,/,/
